A selection: hits, their analogues and other compounds. The true share with any hit is near 21%.
RORgamma inh – qHTS for inhibitors of ROR gamma transcriptional activity. Nuclear receptor ROR-gamma (Mus musculus), P51450. Drosophila S2 Gal4-RORgamma UAS-luciferase reporter, 20 h. Potency, µM (titrated, usually from 53.6 µM), without a hit: at the highest dose activity change, negative = inhibition, most hits filed as inhibitors. 310,000 compounds, 5.4% hits. AID 2551, 2010; also: potency is read from the fitted curve at half-maximal effect; nearly all actives have a fitted effect of over 60% in size
Target sequence (P51450 whole entry, looked up, the tested form may be a part): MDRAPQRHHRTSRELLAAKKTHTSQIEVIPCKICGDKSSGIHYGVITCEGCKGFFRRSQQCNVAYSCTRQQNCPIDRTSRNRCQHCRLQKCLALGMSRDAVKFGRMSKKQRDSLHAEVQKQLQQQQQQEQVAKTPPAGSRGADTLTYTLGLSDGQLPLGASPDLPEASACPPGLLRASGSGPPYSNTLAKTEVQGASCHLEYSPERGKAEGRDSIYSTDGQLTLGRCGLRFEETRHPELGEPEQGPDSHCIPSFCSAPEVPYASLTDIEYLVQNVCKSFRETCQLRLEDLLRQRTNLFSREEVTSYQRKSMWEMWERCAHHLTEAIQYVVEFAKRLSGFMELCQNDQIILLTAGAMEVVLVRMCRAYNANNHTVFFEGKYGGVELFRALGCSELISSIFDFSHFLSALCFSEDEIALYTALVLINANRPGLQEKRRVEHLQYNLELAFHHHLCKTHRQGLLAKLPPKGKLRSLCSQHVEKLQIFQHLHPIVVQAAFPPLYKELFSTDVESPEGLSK
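ROR gamma transcriptional activity was tracked as Gal4-UAS luciferase output in stably transfected Drosophila Schneider cells, with compound added 1 hr before 700 uM copper sulfate induction and a 20 hr ambient-temperature incubation.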
ELG1 DNA repair – qHTS screen for small molecules that inhibit ELG1-dependent DNA repair in human embryonic kidney (HEK293T) cells expressing luciferase-tagged ELG1. Potency, µM (top dose mostly 46.1 µM), for inactives: at the highest dose activity change, negative = inhibition, most hits filed as inhibitors. HEK293T ELG1-luciferase reporter, luminescence, 16 h; DNA damage induced by 5-fluorouridine. 330,000 compounds, 2.3% hits. AID 504467, 2011; also: potency is read from the fitted curve at half-maximal effect; nearly all actives have a fitted effect of over 55% in size
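Reporter activity after DNA damage by 5-fluorouridine is monitored. Compound-treated cells incubate 16 hr at 37 °C, then ONE-Glo is added for 30 min before luminescence reading.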
TDP1 cell noCPT – qHTS for Inhibitors of human tyrosyl-DNA phosphodiesterase 1 (TDP1): qHTS in cells in absence of CPT; DT40 Tdp1-/- hTDP1 cells, no CPT, ATP luminescence, 48 h; Potency, µM (titrated, usually from 46.2 µM), without a hit: at the top dose activity change, negative = growth inhibition, usual class: inhibitors; 420,000 compounds, 15% hits; AID 686978, 2013; also: potency is read from the fitted curve at half-maximal effect; nearly all actives have a fitted effect of over 55% in size
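DT40 Tdp1-/-;hTDP1 cells, no CPT (DMSO vehicle only), 400 cells/well; compounds pin-transferred; ≥48 hr, 37 °C; CellTiter-Glo 30 min RT dark, luminescence read.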
TDP1 cell CPT – qHTS for Inhibitors of human tyrosyl-DNA phosphodiesterase 1 (TDP1): qHTS in cells in presence of CPT; Potency, µM (series often up to 46.2 µM), without a hit: top-dose activity change, negative = growth inhibition, actives largely listed as inhibitors; 420,000 compounds, 12% hits; AID 686979, 2013; chicken DT40 Tdp1-/-;hTDP1 cells + 20 nM CPT, ATP luminescence, 48 h; also: potency is read from the fitted curve at half-maximal effect; nearly all actives have a fitted effect of over 55% in size
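Cell growth measured by CellTiter-Glo luminescence after a minimum 48 h, 37 C compound exposure with 20 nM CPT in Tdp1-knockout DT40 cells stably expressing hTDP1, seeded 400/well; qHTS titration format.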
IL-1B inflam inh – qHTS for Inhibitors of Inflammasome Signaling: IL-1-beta AlphaLISA Primary Screen | THP-1 LPS/ATP IL-1B secretion, AlphaLISA, 16 h; stronger effect = lower value | activity change, % at 57.5 µM | 360,000 compounds, 4.7% hits; in the data active = activity change below about -50%; inconclusive = mostly about -30% to -49%
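THP-1 cells pretreated 1 hr with compounds (up to 57.5 uM final), then stimulated with LPS (250 ng/mL final) plus ATP (1.25 mM final); secreted IL-1B measured by AlphaLISA after 16 hr, decreased signal indicating inhibition.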
VP16 counter – VP16 counterscreen qHTS for inhibitors of ROR gamma transcriptional activity; Drosophila S2 Gal4-VP16 UAS-luciferase, luminescence, 20 h; Potency, µM (doses to about 53.6 µM), for the others: top-dose activity, negative = inhibition, actives largely listed as inhibitors; 310,000 compounds, 3.5% hits;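 also: Gal4-VP16 expression switched on by copper sulfate through the metallothionein promoter; potency is read from the fitted curve at half-maximal effect; nearly all actives have a fitted effect of over 50% in size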
* hit, by the source's call; ? = inconclusive; . = no result shown; [ ] = remark or other dose. Unless noted, calls follow the shape of the dose curve; as a rule, active = well fitted curve in the direction sought with a large enough effect; inconclusive = small, poorly fitted or top-dose-only effect, or another doubt; inactive = no such curve, though single readings can be large; an effect the other way counts as inactive or inconclusive. % is scaled to controls: 0 for no effect and ±100 for the full control effect.

SMILES	RORgamma inh	ELG1 DNA repair	TDP1 cell noCPT	TDP1 cell CPT	IL-1B inflam inh	VP16 counter
Cc1cccc(NC(=O)c2c(O)c3ccccc3[nH]c2=O)c1	1.4%	?	-10.1%	-24.8%	19.2	7.3%
CCc1cc2ccc(C)cc2nc1SCC(=O)NNC(=O)c1ccco1	-16.0%	-3.3%	1.8%	-18.5%	-9.2	3.7%
CCOC(=O)CCc1ccc(NC(=O)/C=C/c2ccc([N+](=O)[O-])o2)cc1	.	.	3.26µM*	1.84µM*	-80.5*	.
COCCN1C(=O)c2ccc(C(=O)Nc3nccs3)cc2C1=O	-32.5%	-1.5%	0.8%	-4.6%	-2.9	-4.3%
CCOC(=O)c1c(C)c(C(=O)NCCc2ccc(OC)cc2)c(C)n1CC	.	.	?	-8.1%	.	.
CCCCNC(=O)c1ccc2c(SCC(=O)O)c3c(nc2c1)CCCC3	21.6%	4.6%	-2.7%	-6.4%	1.9	-2.4%
CCCCCCCCN1C(=O)[C@H](CC(=O)NCC23CC4CC(CC(C4)C2)C3)C[C@@]2(C(=O)OCC)CCCC=C12	.	.	18.4µM*	?	3.6	.
CN1C(=O)/C(=C/c2cc(N=Nc3ccccc3)ccc2O)SC1=S	-19.0%	-12.9%	23.1µM*	?	26.8	-11.6%
CCC(C(=O)Nc1c(C)cc(C)cc1C)n1c(=O)c(-c2ccccc2NC(C)=O)nc2ccccc21 (configuration not stated)	.	.	?	-23.5%	.	.
COc1ccc(C(C)=O)cc1COc1cccc2cccnc12	-22.3%	?	?	-3.8%	53.8	-3.4%
COc1cc(OC)c2nc(-c3cc4c(c(OC)c3)OCCN(C(=O)C(C)c3n[nH]c(=O)c5ccccc35)C4)cc(C)c2c1 (configuration not stated)	.	.	-14.6%	18.2%[9.04 µM]	.	.
C=C1C[C@@]23CC4C5[C@@]6(C)C[C@H](O)C[C@@]57C2[C@H](O)[C@@H]1[C@H](O)[C@H]3[C@H]7N4C6	4.9%	.	-8.6%[9.04 µM]	-14.4%[9.04 µM]	.	1.7%
Cc1ccc(NC(=O)CNC(=O)c2ccco2)nc1	-0.3%	-2.6%	21.0%	0.6%	24.4	-9.2%
COc1cccc(Cn2c(=O)c(-c3ccccc3)nc3cncnc32)c1	-7.6%	.	-25.6%	?	.	7.2%
Cc1ccccc1OCCC(=O)OCC(=O)Nc1ccc(N2CCOCC2)cc1	-31.4%	11.3%	?	16.4µM*	-62.3*	7.3%
CCOC(=O)c1cccc(NC(=O)c2ccc3snnc3c2)c1	.	.	18.4µM*	?	.	.
Cn1c(NCCN2CCCC2)nc2cc(-c3ccccc3)sc2c1=O	.	.	?	?	-26.7	.
CCc1ccc(OCC(=O)N(Cc2ccc(C)cc2)Cc2ccco2)cc1	.	.	20.6µM*	?	.	.
COc1cc(/C=C/C(=O)OCC(=O)NC(=O)NC23CC4CC(CC(C4)C2)C3)ccc1OCC#N	?	-21.4%	20.6µM*	?	?	-14.4%
Cc1cccc(OCc2nnc(SCC(=O)N3CCN(c4ccccc4)CC3)o2)c1C	34.7%	-10.2%	18.4µM*	?	-1.6	-14.8%
O=C(O)c1ccc(N2CCN(Cc3ccc4c(c3)OCO4)CC2)c([N+](=O)[O-])c1	10.9%	8.6%	?	?	16.1	0.3%

High-throughput results (PubChem)
